In all, about 39,000 compounds went through this assay and about 3,300 (8.5%) were called active. The sample holds actives, similar compounds and a random draw of the others, so the mix is not that of the screen.
These compounds were tested on HepG2 (assay: cytotoxicity call (relative viability < 0.9)). Conditions: 10 µM.

SMILES | cytotoxicity call
Oc1cccc(c1)/C/1=C/2\CC/C(=C(\c3cccc(c3)O)c3ccc([nH]3)/C(=C\3/C=CC(=N3)/C(=C\3/C=CC1=N3)c1cccc(c1)O)c1cccc(c1)O)N2 | inactive
O=c1cc[nH]c(=S)[nH]1 | inactive
COC(=O)C1=CO[C@@H](O[C@@H]2O[C@H](CO)[C@@H](O)[C@H](O)[C@H]2O)[C@@H]2[C@@](C)(O)[C@@H](OC(=O)/C=C/c3ccc(O)cc3)C[C@]12O | inactive
C[C@H]1CN([C@@H](C)CO)C(=O)Cc2cc(NC(=O)CCN3CCOCC3)ccc2O[C@@H]1CN(C)S(=O)(=O)c1ccccc1 | inactive
C[C@@H]1CN([C@@H](C)CO)C(=O)c2cc(N(C)C)ccc2O[C@@H](C)CCCCO[C@@H]1CN(C)Cc1ccc(C(F)(F)F)cc1 | inactive
COc1ccc(NC(=O)Nc2cccc3c2O[C@@H](CN(C)Cc2ccc(C(F)(F)F)cc2)[C@H](C)CN([C@@H](C)CO)C3=O)cc1 | inactive
C[C@@H]1CN([C@@H](C)CO)C(=O)c2cc(-c3ccncc3)cnc2O[C@@H]1CN(C)S(=O)(=O)c1ccc(F)cc1 | inactive
COC(=O)C[C@@H]1CC[C@@H]2[C@H](COC[C@@H](O)CN2S(=O)(=O)c2cn(C)cn2)O1 | inactive
C[C@H](CO)N1C[C@H](C)[C@H](CN(C)C(=O)Cc2ccccn2)Oc2ncc(-c3cccc(C(=O)N(C)C)c3)cc2C1=O | inactive
Cc1ccc(S(=O)(=O)NC2=NCN(CCN3CCOCC3)CN2)cc1 | inactive
O=C(NCCCN1CCOCC1)Nc1ccc(Cc2ccc(NC(=O)NCCCN3CCOCC3)cc2)cc1 | inactive
C[C@H]1CN([C@@H](C)CO)C(=O)c2cc(NS(=O)(=O)c3ccc(F)cc3)ccc2O[C@H]1CN(C)Cc1ccc(Oc2ccccc2)cc1 | inactive
COc1cc(OC)c(NC(=O)Cn2c(=O)n(-c3ccc(CC(=O)NC[C@H]4CCCO4)cc3)c(=O)c3ccccc32)cc1Cl | inactive
O=C(NC1(C(F)(F)F)Oc2cc(Cl)c(Cl)cc2O1)C1=C(N2CCOCC2)/C(=C/c2ccccc2)CC1 | active
C[C@H]1CN([C@@H](C)CO)C(=O)c2c(c3ccccc3n2C)-c2ccccc2CO[C@H]1CN(C)S(=O)(=O)c1ccc(Cl)cc1 | active
CC(C)[C@@H](CC[C@@H](C)[C@H]1CC[C@H]2[C@@H]3[C@H](O)C[C@H]4C[C@@H](NCCCNCCCCNCCCN)CC[C@]4(C)[C@H]3CC[C@]12C)OS(=O)(=O)O | active
COC(=O)[C@H]1CN(C)CCC1=O | inactive
CN(C)CCC=C1c2ccccc2COc2ccc(CC(=O)O)cc21.Cl | inactive
C[C@@H]1CN([C@H](C)CO)C(=O)c2cc(Br)cnc2O[C@H]1CN(C)C(=O)Nc1ccc2c(c1)OCO2 | inactive
COCCCOc1ccnc(CS(=O)c2nc3ccccc3[n-]2)c1C.[Na+] (stereo not given) | inactive
C[C@@H]1CN([C@H](C)CO)C(=O)c2cc(NC(=O)CCN3CCOCC3)ccc2O[C@H]1CN(C)CC1CCCCC1 | inactive
C[C@@H]1CCCCO[C@@H](CN(C)CC2CCCCC2)[C@H](C)CN([C@@H](C)CO)C(=O)c2cc(NC(=O)NC3CCCCC3)ccc2O1 | inactive
Cc1noc(C)c1S(=O)(=O)N(C)C[C@H]1Oc2ccc(NS(=O)(=O)c3ccc(Cl)cc3)cc2CC(=O)N([C@@H](C)CO)C[C@@H]1C | inactive
COc1cc2c(cc1OC)CN(C(=O)[C@H]1[C@@H]3C(=O)O[C@@H](c4ccccc4)[C@@H](c4ccccc4)N3[C@@H](c3ccc(OCCO)cc3)[C@]13C(=O)Nc1ccc(C#CC4(O)CCCCCC4)cc13)CC2 | inactive

SMILES | cytotoxicity call
CC(=O)N[C@H]1[C@H](O/N=[N+](\[O-])N2CCCC2)O[C@H](CO)[C@@H](O)[C@@H]1O | inactive
Cc1ccc(=O)n(CC(=O)O)n1 | inactive
C[C@H](CO)N1C[C@H](C)[C@@H](CN(C)S(=O)(=O)c2cn(C)cn2)Oc2ccc(NS(=O)(=O)c3cccs3)cc2CC1=O | inactive
c1cn2c3c(n1)CCCc3c1cc(C3CCCCC3)ccc12 | inactive
C[C@H](CO)N1C[C@H](C)[C@H](CN(C)CC2CCCCC2)Oc2c(NC(=O)Nc3ccc(C(F)(F)F)cc3)cccc2C1=O | inactive
C[C@@H]1CN([C@H](C)CO)S(=O)(=O)c2ccc(C#Cc3ccncc3)cc2O[C@H]1CN(C)C(=O)c1ccncc1 | active
Nc1ncnc2c1ncn2CCN1CCCCC1 | inactive
O=C(Nc1ccc(Oc2ccc(Cl)cc2)c(Cl)c1)c1cc(I)cc(I)c1O | active
C[C@H]1CN([C@@H](C)CO)C(=O)Cc2cc(NC(=O)CCC(F)(F)F)ccc2O[C@@H]1CN(C)C(=O)Nc1cccc2ccccc12 | inactive
N[C@H]1CC[C@@H](NC(=O)[C@H]2CCc3ccccc32)CC1 | inactive
CN([C@@H](c1ccccc1)c1ccccn1)S(=O)(=O)c1cn(C)c(=O)n(C)c1=O | inactive
CN(C)C(=O)C[C@@H]1CC[C@H]2[C@H](COc3ccc(NS(=O)(=O)c4cccc(F)c4)cc3C(=O)N2C)O1 | inactive
C[C@H]1CN([C@@H](C)CO)S(=O)(=O)c2ccc(-c3ccncc3)cc2O[C@H]1CN(C)Cc1ccc(Oc2ccccc2)cc1 | inactive
C[C@@H]1CN([C@@H](C)CO)C(=O)Cc2cc(NC(=O)CCN3CCOCC3)ccc2O[C@H]1CN(C)S(=O)(=O)c1cn(C)cn1 | inactive
C[C@H]1CN([C@@H](C)CO)C(=O)c2cc(NC(=O)CCCN(C)C)ccc2O[C@@H]1CN(C)Cc1ccccc1 | inactive
O=C(Cc1ccc2c(c1)OCO2)N[C@@H]1CCNC[C@H]1O | inactive
O=[N+]([O-])c1cncn1CCN1CCOCC1 | inactive
Cc1ccc(CCSc2ccc(Cl)c(Cl)c2)cn1 | active
CC(=O)O[C@H]1CC(C)(C)C[C@H]2[C@]13CO[C@@]21CC[C@H]2[C@@]4(C)CC[C@H](O[C@@H]5OC[C@H](O[C@@H]6O[C@H](CO)[C@@H](O)[C@H](O)[C@H]6O[C@@H]6OC[C@@H](O[C@@H]7O[C@H](CO)[C@@H](O)[C@H](O)[C@H]7O)[C@H](O)[C@H]6O)[C@H](O)[C@H]5O[C@@H]5O[C@H](CO)[C@@H](O)[C@H](O)[C@H]5O)[C@@](C)(CO)[C@@H]4CC[C@@]2(C)[C@]1(C)C[C@H]3O | active
C=C1CCC2C(C)(CO)C(O)CCC2(C)C1CC=C1C(=O)OCC1O (stereo not given) | active
N#C[C@@H]1C(=O)NC(=O)[C@@H](C#N)C12CCCC2 | inactive
C[C@H](CO)N1C[C@H](C)[C@@H](CN(C)Cc2ccc(Cl)c(Cl)c2)Oc2c(NC(=O)NC3CCCCC3)cccc2C1=O | inactive
Cc1ccc(S(=O)(=O)N(C)C[C@H]2Oc3ccc(NS(=O)(=O)c4cn(C)cn4)cc3CC(=O)N([C@@H](C)CO)C[C@H]2C)cc1 | inactive
Oc1c(Cl)cc(Cl)cc1Sc1cc(Cl)cc(Cl)c1O | active

SMILES | cytotoxicity call
O=C(O)CN(CCN(CC(=O)O)CC(=O)O)CCN(CC(=O)O)CC(=O)O | inactive
COc1ccc(CN(C)C[C@@H]2OCCCC[C@H](C)Oc3ccc(NS(=O)(=O)c4ccc(OC)cc4)cc3C(=O)N([C@@H](C)CO)C[C@@H]2C)cc1 | active
O=C(CCCCCCC(=O)Nc1ccc([C@H]2O[C@@H](CSc3nc(-c4ccccc4)c(-c4ccccc4)o3)C[C@H](c3ccc([N+](=O)[O-])cc3)O2)cc1)NO | active
C[C@@H]1CN([C@@H](C)CO)C(=O)c2cccc(NC(=O)C3CCCCC3)c2O[C@@H]1CN(C)C(=O)Nc1ccc(C(F)(F)F)cc1 | inactive
C[C@@H]1CN([C@H](C)CO)C(=O)c2cc(NC(=O)CCCN(C)C)ccc2O[C@@H]1CN(C)S(=O)(=O)c1cccs1 | inactive
C[C@H](CO)N1C[C@H](C)[C@@H](CN(C)S(=O)(=O)c2ccc(Cl)cc2)OCCCC[C@H](C)Oc2ccc(NC(=O)Nc3ccccc3)cc2C1=O | inactive
Cc1ccc(S(=O)(=O)Nc2ccc3c(c2)C(=O)N([C@@H](C)CO)C[C@H](C)[C@@H](CN(C)C(=O)Nc2cccc4ccccc24)OCCCC[C@H](C)O3)cc1 | inactive
CO[C@H]1CCN(C(=O)CN(C)C)[C@@H]2CCO[C@@H]12 | inactive
c1ccc(CNc2nn[nH]n2)cc1 | inactive
Nc1ncnc2c1c(I)cn2[C@H]1O[C@@H](CO)[C@@H](O)[C@@H]1O | active
C[C@@H]1CCCCO[C@H](CN(C)Cc2ccc(C(F)(F)F)cc2)[C@H](C)CN([C@@H](C)CO)C(=O)c2cc(NC(=O)Cc3ccccc3)ccc2O1 | inactive
C[C@@H]1CCCCO[C@@H](CN(C)C(=O)C2CCCCC2)[C@H](C)CN([C@@H](C)CO)C(=O)c2cc(NC(=O)NC3CCCCC3)ccc2O1 | inactive
C[C@@H]1CCCCO[C@@H](CN(C)CC2CC2)[C@H](C)CN([C@@H](C)CO)C(=O)c2cc(NC(=O)NC3CCCCC3)ccc2O1 | inactive
Cc1c(CN2CCC(Nc3ncnc4sc(CC(F)(F)F)cc34)CC2)ccc2c1cc(C#N)n2Cc1cn[nH]c1 | active
Cc1noc(C)c1S(=O)(=O)Nc1cccc2c1O[C@@H](CN(C)Cc1ccc3c(c1)OCO3)[C@@H](C)CN([C@H](C)CO)C2=O | inactive
C[C@H](CO)N1C[C@H](C)[C@H](CN(C)C(=O)Nc2ccc(C(F)(F)F)cc2)Oc2ccc(NC(=O)Cc3ccccc3)cc2CC1=O | inactive
C[C@@H]1CN([C@@H](C)CO)S(=O)(=O)c2ccc(C#Cc3ccc(F)cc3)cc2O[C@H]1CN(C)S(=O)(=O)c1ccc(F)cc1 | inactive
C[C@@H]1CN([C@H](C)CO)C(=O)c2cccc(NC(=O)NC3CCCCC3)c2O[C@@H]1CN(C)Cc1ccc(Cl)c(Cl)c1 | inactive
C[C@H](CO)N1C[C@H](C)[C@H](CN(C)CC2CC2)OCCCC[C@H](C)Oc2ccc(NC(=O)Nc3ccc4c(c3)OCO4)cc2C1=O | inactive
C[C@H]1CN([C@@H](C)CO)C(=O)c2cc(NS(=O)(=O)c3cn(C)cn3)ccc2O[C@H]1CN(C)C(=O)Nc1ccc(F)cc1 | inactive
O=C(C[C@H]1CC[C@@H]2[C@H](COC[C@H](O)CN2C(=O)c2ccc(F)cc2)O1)NCCCN1CCOCC1 | inactive
C[C@H]1CCCCO[C@H](CN(C)S(=O)(=O)c2ccccc2)[C@@H](C)CN([C@@H](C)CO)C(=O)c2cc(NC(=O)Nc3ccc(F)cc3)ccc2O1 | active
